# Measured values taken from PubChem BioAssay (EPA / NIEHS).
# Inconclusive results are not listed. Calls of active or inactive are those of the source. How the source made its calls: active means hit-call score of the fitted dose curve at least 0.9, where 1 is the maximum; inconclusive means response in the unintended direction; inactive means score below 0.9.
# Biological target: human Matrix Metalloproteinase-7 (MMP7), MMP7 (gene 4316) (UniProt P09237)
# Assay: NVS_ENZ_hMMP7: NovaScreen (NVS) Enzymatic Assay for human Matrix Metalloproteinase-7 (MMP7) (AID 2283183)
# In short: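 Cell-free fluorescence enzymatic assay read 1 h after compound addition, activity loss analyzed against DMSO. Primary duplicate testing at 25 uM; compounds meeting threshold rerun in singleton concentration-response up to 50 uM.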
# Sequence of human Matrix Metalloproteinase-7 (MMP7), MMP7 (gene 4316) (P09237 whole entry, looked up): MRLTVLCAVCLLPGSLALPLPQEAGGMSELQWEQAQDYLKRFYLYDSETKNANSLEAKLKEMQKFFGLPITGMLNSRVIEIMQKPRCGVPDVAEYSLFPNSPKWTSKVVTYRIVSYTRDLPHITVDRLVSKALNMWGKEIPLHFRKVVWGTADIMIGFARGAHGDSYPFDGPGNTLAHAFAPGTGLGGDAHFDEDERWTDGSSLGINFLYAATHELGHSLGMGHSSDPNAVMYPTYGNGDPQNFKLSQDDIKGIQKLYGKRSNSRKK
Compound,AC50,outcome
CC(C)=CC1C(C(=O)OCc2coc(Cc3ccccc3)c2)C1(C)C (stereo not given),6.48 µM (active),–
COC(=O)c1c(C(F)F)nc(C(F)(F)F)c(C2=NCCS2)c1CC(C)C,–,inactive
N#CN=C1SCCN1Cc1ccc(Cl)nc1,–,inactive
CCN(CC)c1nc(C)cc(OP(=S)(OC)OC)n1,–,inactive
Clc1nc(Cl)nc(Nc2ccccc2Cl)n1,7.57 µM (active),–

# Biological target: human Matrix Metalloproteinase-2 (MMP2), MMP2 (gene 4313) (UniProt P08253)
# Sequence (P08253 whole entry, looked up): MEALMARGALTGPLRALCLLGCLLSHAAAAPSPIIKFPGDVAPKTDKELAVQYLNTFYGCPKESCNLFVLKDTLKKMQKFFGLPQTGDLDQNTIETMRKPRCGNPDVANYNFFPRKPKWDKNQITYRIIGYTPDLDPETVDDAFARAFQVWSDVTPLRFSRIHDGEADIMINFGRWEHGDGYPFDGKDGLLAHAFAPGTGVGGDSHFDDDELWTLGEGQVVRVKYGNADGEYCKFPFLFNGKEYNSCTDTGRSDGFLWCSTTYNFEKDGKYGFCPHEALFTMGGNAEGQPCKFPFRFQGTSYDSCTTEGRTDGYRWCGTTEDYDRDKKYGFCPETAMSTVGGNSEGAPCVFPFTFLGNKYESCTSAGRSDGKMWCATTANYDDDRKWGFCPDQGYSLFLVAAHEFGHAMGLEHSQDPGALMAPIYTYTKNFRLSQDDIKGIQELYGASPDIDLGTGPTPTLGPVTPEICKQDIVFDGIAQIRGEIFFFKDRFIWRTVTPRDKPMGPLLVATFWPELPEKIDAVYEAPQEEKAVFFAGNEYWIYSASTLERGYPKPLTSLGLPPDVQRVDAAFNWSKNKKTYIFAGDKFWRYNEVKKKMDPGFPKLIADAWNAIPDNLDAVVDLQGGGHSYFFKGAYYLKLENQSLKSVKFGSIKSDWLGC
# Assay: NVS_ENZ_hMMP2: NovaScreen (NVS) Enzymatic Assay for human Matrix Metalloproteinase-2 (MMP2) (AID 2283184)
# In short: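 Cell-free recombinant MMP2 activity with a fluorescent substrate, read 1 h after dosing. Primary screen in duplicate at 25 uM; actives then run in concentration series; loss of signal fitted versus DMSO.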
Compound,AC50,outcome
CS(=O)(=O)c1ccc(C(=O)C2C(=O)CCCC2=O)c([N+](=O)[O-])c1,1.59 µM (active),–
CC(C)=CC1C(C(=O)OCc2coc(Cc3ccccc3)c2)C1(C)C (stereo not given),–,inactive
CC1(C)C(C=C(Cl)Cl)C1C(=O)OC(C#N)c1cccc(Oc2ccccc2)c1 (stereo not given),4.96 µM (active),–
COC(=O)N(C(=O)N1CO[C@@]2(C(=O)OC)Cc3cc(Cl)ccc3C2=N1)c1ccc(OC(F)(F)F)cc1,9.53 µM (active),–
CCOC(=O)C(C)OC(=O)c1cc(Oc2ccc(C(F)(F)F)cc2Cl)ccc1[N+](=O)[O-] (stereo not given),–,inactive

# Biological target: human Matrix Metalloproteinase-9 (MMP9), MMP9 (gene 4318) (UniProt P14780)
# Sequence (P14780 whole entry, looked up): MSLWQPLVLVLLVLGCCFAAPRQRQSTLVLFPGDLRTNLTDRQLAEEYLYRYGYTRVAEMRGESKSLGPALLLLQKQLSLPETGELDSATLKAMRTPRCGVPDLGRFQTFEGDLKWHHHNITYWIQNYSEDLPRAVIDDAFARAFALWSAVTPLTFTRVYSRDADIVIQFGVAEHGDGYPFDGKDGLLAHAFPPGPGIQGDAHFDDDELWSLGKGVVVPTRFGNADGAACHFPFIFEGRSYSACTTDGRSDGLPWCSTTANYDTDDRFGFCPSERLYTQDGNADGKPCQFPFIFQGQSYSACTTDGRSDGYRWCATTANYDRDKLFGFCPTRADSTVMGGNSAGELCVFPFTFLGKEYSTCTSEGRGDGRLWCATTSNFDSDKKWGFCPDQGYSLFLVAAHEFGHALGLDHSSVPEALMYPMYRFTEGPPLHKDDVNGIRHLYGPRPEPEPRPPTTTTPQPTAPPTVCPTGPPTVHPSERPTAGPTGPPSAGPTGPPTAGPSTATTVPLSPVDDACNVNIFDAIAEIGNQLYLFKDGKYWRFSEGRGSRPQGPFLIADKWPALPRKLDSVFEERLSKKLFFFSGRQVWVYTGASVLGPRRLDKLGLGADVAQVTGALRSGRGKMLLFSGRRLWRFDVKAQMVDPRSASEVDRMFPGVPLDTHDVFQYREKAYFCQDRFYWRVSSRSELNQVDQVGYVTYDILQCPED
# Assay: NVS_ENZ_hMMP9: NovaScreen (NVS) Enzymatic Assay for human Matrix Metalloproteinase-9 (MMP9) (AID 2283190);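 further: cell-free recombinant MMP9 protease activity read by fluorescent substrate signal; active means inhibition seen as loss of fluorescence signal versus DMSO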
# In short: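 Cell-free recombinant MMP9 enzyme activity measured by fluorescence intensity 1 h after dosing. Primary screen in duplicate at 25 uM, actives followed in concentration series; loss of signal relative to DMSO.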
Compound,outcome,AC50
COP(=S)(OC)SCn1nnc2ccccc2c1=O,inactive,–
CC1(C)C(C=C(Cl)Cl)C1C(=O)OC(C#N)c1cccc(Oc2ccccc2)c1 (stereo not given),–,13.4 µM (active)
COC(=O)NC(=S)Nc1ccccc1NC(=S)NC(=O)OC,inactive,–
CCN(CC)C(=O)C(C)Oc1cccc2ccccc12 (stereo not given),inactive,–
CCN(CC)c1nc(C)cc(OP(=S)(OC)OC)n1,inactive,–

# Biological target: human Phosphodiesterase 4A1 (PDE4A1), PDE4A (gene 5141) (UniProt P27815)
# Sequence (P27815 whole entry, looked up): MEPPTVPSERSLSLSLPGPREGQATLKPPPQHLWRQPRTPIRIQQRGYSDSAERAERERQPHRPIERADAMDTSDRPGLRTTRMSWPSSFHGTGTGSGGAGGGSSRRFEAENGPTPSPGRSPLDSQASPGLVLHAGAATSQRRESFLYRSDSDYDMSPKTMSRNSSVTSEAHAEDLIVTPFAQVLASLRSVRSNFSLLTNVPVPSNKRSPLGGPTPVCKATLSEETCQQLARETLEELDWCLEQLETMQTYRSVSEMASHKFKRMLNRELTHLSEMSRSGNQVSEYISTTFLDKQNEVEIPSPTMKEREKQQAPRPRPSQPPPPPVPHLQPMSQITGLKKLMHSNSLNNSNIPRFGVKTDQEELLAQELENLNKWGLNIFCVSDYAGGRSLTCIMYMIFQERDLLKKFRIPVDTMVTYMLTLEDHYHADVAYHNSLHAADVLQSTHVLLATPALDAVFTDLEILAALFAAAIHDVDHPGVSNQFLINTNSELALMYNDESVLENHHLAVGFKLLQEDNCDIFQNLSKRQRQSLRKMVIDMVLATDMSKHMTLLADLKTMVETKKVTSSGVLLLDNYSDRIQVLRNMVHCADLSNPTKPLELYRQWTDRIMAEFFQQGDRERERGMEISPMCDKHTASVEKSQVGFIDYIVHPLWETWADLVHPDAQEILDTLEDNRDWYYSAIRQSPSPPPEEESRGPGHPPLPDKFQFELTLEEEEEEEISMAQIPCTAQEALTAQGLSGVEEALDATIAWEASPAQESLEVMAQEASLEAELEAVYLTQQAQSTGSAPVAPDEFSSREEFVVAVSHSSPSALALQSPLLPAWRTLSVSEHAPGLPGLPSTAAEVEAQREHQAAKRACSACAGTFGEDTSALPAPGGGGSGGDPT
# Assay: NVS_ENZ_hPDE4A1: NovaScreen (NVS) Enzymatic Assay for human Phosphodiesterase 4A1 (PDE4A1) (AID 2283191)
# In short: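 Cell-free recombinant human PDE4A1 with fluorescent substrate; product separated by electrophoretic mobility shift, 1 h. Screened at 25 uM, then up to 50 uM in concentration-response; loss of signal fitted against DMSO.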
Compound,AC50,outcome
CCOP(=O)(OCC)Oc1nc(Cl)c(Cl)cc1Cl,25 µM (active),–
CC(C)Nc1nc(Cl)nc(NC(C)C)n1,1 µM (active),–
COC(=O)NC(=S)Nc1ccccc1NC(=S)NC(=O)OC,–,inactive
CCN(CC)c1nc(C)cc(OP(=S)(OC)OC)n1,25 µM (active),–
CCNP(=S)(OC)O/C(C)=C/C(=O)OC(C)C (stereo not given),19.5 µM (active),–
CCC(C)n1c(=O)[nH]c(C)c(Br)c1=O (stereo not given),25 µM (active),–
COP(=S)(OC)Oc1ccc([N+](=O)[O-])c(C)c1,–,inactive

# Biological target: human Phosphodiesterase 5 (PDE5), PDE5A (gene 8654) (UniProt O76074)
# Assay: NVS_ENZ_hPDE5: NovaScreen (NVS) Enzymatic Assay for human Phosphodiesterase 5 (PDE5) (AID 2283194)
# In short: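 Recombinant human PDE5 with specific substrate, read 1 h after dosing by fluorescence with electrophoretic mobility-shift separation of substrate and product. Initial single-concentration duplicate screen at 25 uM, actives followed in concentration series; loss of activity versus DMSO.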
Compound,AC50,outcome
COP(=S)(OC)SCn1nnc2ccccc2c1=O,4.85 µM (active),–
CCOP(=O)(OCC)Oc1nc(Cl)c(Cl)cc1Cl,–,inactive
CC(C)Nc1nc(Cl)nc(NC(C)C)n1,–,inactive
Cc1cnc(C2=NC(C)(C(C)C)C(=O)N2)c(C(=O)O)c1 (stereo not given),–,inactive
Cc1nc(N(C)C)nc(OC(=O)N(C)C)c1C,–,inactive

# Biological target: Serine/threonine-protein phosphatase PP1-alpha catalytic subunit (Homo sapiens) (UniProt P62136)
# Sequence (P62136 whole entry, looked up): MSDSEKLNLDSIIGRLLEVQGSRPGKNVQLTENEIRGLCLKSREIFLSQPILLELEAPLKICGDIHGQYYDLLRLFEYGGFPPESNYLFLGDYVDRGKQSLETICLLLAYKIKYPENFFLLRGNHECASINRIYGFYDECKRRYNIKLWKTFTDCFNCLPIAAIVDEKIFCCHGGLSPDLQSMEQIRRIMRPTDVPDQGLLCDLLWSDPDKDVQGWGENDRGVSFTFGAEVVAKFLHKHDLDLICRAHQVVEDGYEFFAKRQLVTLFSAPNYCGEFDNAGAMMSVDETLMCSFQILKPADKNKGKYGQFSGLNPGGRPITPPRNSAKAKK
# Assay: NVS_ENZ_hPPP1CA: NovaScreen (NVS) Enzymatic Assay for human Protein Phosphatase 1 Aatalytic subunit Alpha (PPP1CA) (AID 2283200)
# In short: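 Recombinant enzyme activity read by fluorescence with electrophoretic mobility shift separating substrate from product, 1.33 h after dosing; loss of signal vs DMSO baseline. Primary screen in duplicate at 25 uM; actives retested in concentration-response up to 50 uM.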
Compound,AC50,outcome
O=P(O)(O)CCCl,9.89 µM (active),–
CC(C)NC(=O)N1CC(=O)N(c2cc(Cl)cc(Cl)c2)C1=O,–,inactive
CCNC(=O)NC(=O)C(C#N)=NOC,–,inactive
